# Assay outcomes: PubChem, National Center for Advancing Translational Sciences (NCATS)
# In the library only some 2.7% were active in any assay of this set; here they are far more common.
# GLP-1R inv ag: GLP-1 receptor (human) inverse agonism. P43220. Potency, µM (highest dose often 38.3 µM), inactives show at the top dose activity change, negative = inhibition, actives largely listed as inhibitors. HEK293 GLP-1R CRE-luciferase, luminescence, 24 h; GLP-1R form is constitutively active. 410,000 tested, 1.6% active; also: % is scaled to controls: 0 for no effect and ±100 for the full control effect; nearly all actives have a fitted effect of over 55% in size
#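 Constitutively active GLP-1R drives a cAMP-responsive luciferase in stably transfected HEK293 cells; test compounds are added after overnight (12 h) attachment and left 24 hr, and signal loss in luminescence marks inhibition.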
# IDH1 R132H inh: inhibitors of human mutant IDH1 R132H. 390,000 tested, 0.093% active. IDH1-R132H enzyme, NADPH consumption, diaphorase/resazurin fluorescence. Potency, µM (top dose mostly 76.6 µM), for the others: at the highest dose activity change, negative = inhibition, most hits filed as inhibitors; also: % is scaled to controls: 0 for no effect and ±100 for the full control effect; nearly all actives have a fitted effect of over 65% in size
# Target sequence (O75874 whole entry R132H, stated change not applied): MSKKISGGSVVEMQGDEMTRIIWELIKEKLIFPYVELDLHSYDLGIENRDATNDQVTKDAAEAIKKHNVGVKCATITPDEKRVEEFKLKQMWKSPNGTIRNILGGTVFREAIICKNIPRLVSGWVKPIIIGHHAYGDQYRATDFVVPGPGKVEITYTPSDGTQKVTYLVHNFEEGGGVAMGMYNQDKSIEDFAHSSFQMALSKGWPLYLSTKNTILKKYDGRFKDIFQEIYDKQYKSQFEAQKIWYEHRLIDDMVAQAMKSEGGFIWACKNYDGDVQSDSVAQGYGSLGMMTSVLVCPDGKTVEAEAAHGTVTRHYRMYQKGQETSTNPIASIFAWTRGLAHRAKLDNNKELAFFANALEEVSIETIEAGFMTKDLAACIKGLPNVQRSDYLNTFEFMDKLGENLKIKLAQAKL
#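 IDH1-R132H (0.5 ug/mL dispensed) in pH 7.5 Tris buffer was preincubated 30 min with compound, then given a substrate mix of 0.016 mM NADPH and 2 mM alpha-KG for 80 min at room temperature; remaining NADPH was read by diaphorase/resazurin fluorescence.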
# TrxR1 inh: rat TrxR1 inhibition; recombinant rTrxR1, NADPH fluorescence consumption, selenite substrate; AID 588453; 390,000 tested, 1% active; O89049; Potency, µM (series often up to 114 µM), for inactives: top-dose activity change, negative = inhibition, usual class: inhibitors; also: % is scaled to controls: 0 for no effect and ±100 for the full control effect; nearly all actives have a fitted effect of over 65% in size
#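 Rat TrxR1 (90 nM in the dispensed reagent) was pre-reduced with 400 uM NADPH for 5 min at room temperature, then incubated with compound for 15 min. After 400 uM selenite was added, NADPH fluorescence (Ex 340/Em 450 nm) was followed for 8 min.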
# HEK293 tox: cytotoxicity in counter-screen for GLP-1R inverse agonists. 410,000 tested, 0.13% active. HEK293 cAMP-luciferase reporter cells, luminescence, 24 h. Potency, µM (highest dose often 38.3 µM), without a hit: at the highest dose activity change, negative = inhibition, actives largely listed as inhibitors;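 also: loss of luciferase light is scored as toxicity; % is scaled to controls: 0 for no effect and ±100 for the full control effect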
#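 MLSMR compounds, 24 hr on cells at 37 deg C/5% CO2; luminescence after luciferase reagent (12 min RT). Inhibition counted as the undesired cytotoxic outcome.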
# TrxR1 substrate: substrates of rat thioredoxin reductase 1; purified TrxR1 substrate turnover, NADPH consumption readout; O89049; 390,000 tested, 0.01% active; Potency, µM (top dose mostly 114 µM), without a hit: top-dose activity change, negative = substrate turnover; also: % is scaled to controls: 0 for no effect and ±100 for the full control effect; nearly all actives have a fitted effect of over 50% in size
#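 Rat TrxR1, dispensed at 90 nM, was prereduced with 400 uM NADPH (final) for 5 min at ~22 deg C, then incubated with compound 15 min before 400 uM selenite. A first-read NADPH fluorescence drop versus no-compound background flagged substrates.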
# GLP1R ag: agonists of human GLP-1 receptor; P43220; HEK293 GLP-1R CRE-luciferase, luminescence, 4-6 h; cells express a hypersensitive GLP-1R form; Potency, µM (doses to about 45.6 µM), without a hit: at the highest dose activation, usual class: activators; 380,000 tested, 0.007% active; AID 624172; also: % of control where 0% means no effect
# Numbers without * were called inactive; ? = inconclusive; . = no result given; [ ] = another dose, or the depositor's remark. Calls follow the shape of the dose curve; as a rule, active = well fitted curve in the direction sought with a large enough effect; inconclusive = small, poorly fitted or top-dose-only effect, or another doubt; inactive = no such curve, though single readings can be large; an effect the other way counts as inactive or inconclusive. Potency is read from the fitted curve at half-maximal effect.
SMILES,GLP-1R inv ag,IDH1 R132H inh,TrxR1 inh,HEK293 tox,TrxR1 substrate,GLP1R ag
c1ccc(N/N=C(\Cc2nc3ccccc3[nH]2)c2ccccc2)cc1,?,1%,-18%,3%,-9%,-9%
COc1ccc(Nc2ncc(C(=O)N3CCN(c4cccc(Cl)c4)CC3)c3ccccc23)cc1,8.9µM*,-6%,42%,7%,19%,-2%
CCOC(=O)c1cnc2c(F)ccc(F)c2c1Sc1ccccc1,-21%,-10%,56µM*,-7%,-11%,18%
CCCCCCCCCCCCCCCC(=O)OC[C@H](O)[C@H]1OC[C@@H](O)[C@@H]1O,.,.,.,.,.,0%
COc1ccc(C(=O)NC(=S)Nc2ccc(CN3CCCCC3)cc2)cc1Cl,8.9µM*,10%,-44%,?,10%[57.1 µM],11%
Cc1ccc(C(=O)CCC(=O)NCc2ccccc2)cc1,-5%,7%,41%,7%,6%,-2%
CSCCC1NC(=S)N(Cc2ccccc2)C1=O (stereo unspecified),10µM*,21%,2%,-23%,-4%,19%
CC(C)(C)Cc1nc2ccccc2n1CCc1ccccc1,5µM*,15%,-15%,-4%,-9%,5%
Cc1ccccc1CN1[C@H](C)[C@H](c2ccccc2)OCCS1(=O)=O,.,.,27%,.,6%,.
Cc1ccc(C)c(C(=O)CSc2n[nH]c(C)n2)c1,5%,0%,35µM*,-3%,-3%,-8%
COc1ccc(NC(=O)CSc2nnc(-c3ccccc3Cl)n2Cc2ccco2)c(OC)c1,7.1µM*,8%,-20%,-26%,22%[57.1 µM],-3%
CC(Oc1cccc(Cl)c1)C(=O)Nc1cc(Cl)ccc1N1CCOCC1 (stereo unspecified),13µM*,-5%,-8%[57.1 µM],-1%,-8%,12%
COc1ccc(CNS(=O)(=O)c2cc3c(cc2Cl)N(C(C)=O)CCO3)cc1,6%,5%,3%,-2%,-2%,.
CCOc1cc(C2CC(=O)Nc3c2c(=O)nc(SCc2cccc(Cl)c2)n3C)ccc1O (stereo unspecified),22%,-12%,6%,5%,-2%,.
O=C(Oc1cccccc1=O)c1ccccc1,10µM*,1%,5%,?,-1%,-3%
CC[C@H](C)[C@@H]1NC(=O)[C@@H](CC(C)C)NC(=O)[C@H](C(C)C)NC(=O)[C@H]2CSSC[C@H](NC1=O)C(=O)N2,4µM*,.,.,?,.,-13%
COc1ccc(-c2nc3scc(CCNS(=O)(=O)c4c(C)cc(C)cc4C)n3n2)cc1OC,18%,17%,-2%[57.1 µM],-14%,-2%[57.1 µM],.
COc1ccc(-c2cn3nc(N4CCCC(C(=O)Nc5ccccc5OC)C4)sc3n2)cc1 (stereo unspecified),?,9%,-13%,-11%,-11%,.
Cc1ccc(/C=C/C(=O)Nc2ccncc2)o1,1%,1%,79µM*,15%,-17%,2%
O=C(c1ccc(OC2CCN(Cc3ccc(F)cc3)CC2)cc1)N1CCCC1,?,5%,27%,-3%,-3%,-3%
CCOc1ccc(-n2cc(-c3ccccc3)c3c(NCc4ccccc4)ncnc32)cc1,?,-14%,21%[57.1 µM],3%,4%[57.1 µM],.
O=C(O)c1cccc(S(=O)(=O)N2CCCC2)c1,2%,-8%,-6%,21%,3%,3%
O=S(=O)(c1ccc2c(c1)OCCCO2)N1CCNCC1,2%,2%,5%,-4%,2%[57.1 µM],0%
CC1(C)Cc2c(C#N)c(N3CCN(C(=O)c4ccco4)CC3)nc(-c3ccco3)c2CS1,?,2%,7.1µM*,4%,27%,3%
COC(=O)c1ccc(C23CC4(C2)[C@H](CN(Cc2cccnc2)[C@@H]4c2ccccc2)C3c2ccccc2)cc1 (stereo partly specified),8.9µM*,-15%,5%[57.1 µM],7%,5%[57.1 µM],-1%
SMILES,GLP-1R inv ag,IDH1 R132H inh,TrxR1 inh,HEK293 tox,TrxR1 substrate,GLP1R ag
O=C(Oc1ccc([N+](=O)[O-])cc1)c1cncc(Br)c1,-7%,-3%,18µM*,12%,4%,3%
Cc1ccc(Cl)cc1N1CCN(C(=O)Cn2nc(C)n3c(cc4sccc43)c2=O)CC1,21%,-1%,19%,16%,0%,.
Cc1cccn2c(=O)c(-c3nnn[nH]3)cnc12,.,.,.,.,.,-4%
Cc1cc(C)n(-c2ccc(C(=O)Nc3ccc(S(=O)(=O)NCc4ccco4)cc3)cc2)n1,11µM*,3%,1%,-25%,-3%,-16%
Cc1nn(CCC(=O)O)c2nc(-c3cccnc3)cc(C(F)(F)F)c12,12%,14%,7%,-2%,274%,?
CCOC(=O)C1=C(O)/C(=C\c2ccc(CNS(=O)(=O)c3ccc(Br)cc3)o2)N=C1C,-17%,-8%,14µM*,-14%,0%,-5%
Cc1ccc2oc(-c3ccc(C)c(NC(=O)/C=C/c4ccc(Cl)cc4)c3)nc2c1,13%,0%,21%,6%,12%[11.4 µM],8%
COc1ccc(C(=O)CSc2nnc(-c3cnccn3)n2Cc2ccco2)cc1,3%,12%,?,0%,15%,4%
O=C(O)C(Cc1ccccc1)N1C(=O)/C(=C/C=C/c2ccco2)SC1=S (stereo unspecified),-3%,-3%,20µM*,-38%,-14%,-2%
O=C1C2C3C=CC(C4CC34)C2C(=O)N1/N=C/c1ccc(-c2ccc([N+](=O)[O-])cc2)o1 (stereo unspecified),17%,9%,8%[57.1 µM],-13%,9%[57.1 µM],4%
COc1ccc(CN2CSC(=S)N(Cc3ccccc3)C2)cc1,10µM*,0%,3%,?,-4%,21%
COc1ccc(C(=O)C2CCCN(Cc3ccc4nonc4c3)C2)cc1OC (stereo unspecified),3%,-3%,24%,2%,3%,8%
COc1cccc(-c2n[nH]c3c2C(c2ccccn2)N(C)C3=O)c1 (stereo unspecified),4%,11%,20%,-3%,5%,.
